An excerpt weighted towards active compounds, which were near 6.5% of everything screened.
LASV entry inh – inhibitors of Lassa virus binding or cell entry. Lassa virus pseudotype entry inhibition, cell reporter. Potency, µM (titrated, usually from 37.9 µM), for the others: top-dose activity change, negative = inhibition, actives largely listed as inhibitors. 1.2% of 300,000 active. AID 540256; calls by dose curve; tested in HEK293 cells; also: potency is read from the fitted curve at half-maximal effect; nearly all actives have a fitted effect of over 50% in size
Vaccinia mCherry – inhibitors of vaccinia virus infection (mCherry reporter signal); Potency, µM (titrated, usually from 36.5 µM), for the others: at the top dose activity change, negative = inhibition, hits mostly inhibitors; AID 720579; Vaccinia virus mCherry reporter infection, fluorescence; 0.63% of 310,000 active; calls by dose curve; tested in A549 cells; also: potency is read from the fitted curve at half-maximal effect; nearly all actives have a fitted effect of over 35% in size
HCMV inh – inhibitors of human cytomegalovirus. HFF cells, HCMV-luciferase reporter, 72 h; stronger effect = lower value. activity change, negative = inhibition, % at 57.5 µM. 4.5% of 410,000 active. AID 1259415; in the data active = activity change below about -60%; inconclusive = no clear call, values can overlap the other calls; inactive = above about -39%
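Steps: HFFs plated, 16 h 37C; compounds added; HCMV-luciferase added to MOI 1 PFU/cell; 72 h 37C; OneGlo reagent, 5 min room temperature; luminescence read, normalized to controls.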
Marburg entry inh – Marburg virus entry inhibition; Marburg virus pseudotyped entry inhibition, cell reporter; 1.8% of 300,000 active; Potency, µM (series often up to 37.8 µM), inactives show at the highest dose activity change, negative = inhibition, hits mostly inhibitors; calls by dose curve; tested in HEK293 cells; also: potency is read from the fitted curve at half-maximal effect
Vaccinia Venus – inhibitors of vaccinia virus (Venus reporter); Vaccinia virus Venus reporter expression, fluorescence; 0.46% of 330,000 active; Potency, µM (titrated, usually from 36.5 µM), without a hit: at the top dose activity change, negative = inhibition, most hits filed as inhibitors; AID 720580; calls by dose curve; tested in A549 cells; also: potency is read from the fitted curve at half-maximal effect; nearly all actives have a fitted effect of over 30% in size
FMDV antiviral – foot and mouth disease virus antiviral activity; Potency, µM (titrated, usually from 57.9 µM), for inactives: at the highest dose activity change, negative = inhibition, usual class: inhibitors; 1.2% of 410,000 active; FMDV antiviral cell-based qHTS; calls by dose curve; tested in HEK293T cells; also: read-out not given here; potency is read from the fitted curve at half-maximal effect; nearly all actives have a fitted effect of over 45% in size
The depositor's hits bear a star; i = inactive; ? = inconclusive; . = not tested or not shown; [ ] = dose if it differs, or a comment. % is scaled to controls: 0 for no effect and ±100 for the full control effect.

SMILES | LASV entry inh | Vaccinia mCherry | HCMV inh | Marburg entry inh | Vaccinia Venus | FMDV antiviral
C=CCN1C(=O)/C(=C/c2ccc(Br)s2)C(=O)NC1=S | . | . | 32 | . | . | 32µM*
CCN1CCN(C(c2cccc(F)c2)c2c(O)cc(C)n(CCOC)c2=O)CC1 (stereo unspecified) | 17%[46.1 µM] | -15% | -9 | . | -9% | -9%
Cn1c(NCc2ccccc2)nc2cc(-c3ccccc3)sc2c1=O | . | 15% | -4 | . | -5% | 11%
Cc1ccc2c(C)c3ccc4ccccc4c3c[n+]2c1 | -27% | -10% | -95* | ? | -21% | ?
COc1cc2c(cc1OC)C(Cc1ccc(O)cc1)N(C)CC2 (stereo unspecified) | 0% | -8% | -18 | -8% | -4% | -13%
O=C(NCC1OCCc2ccccc21)c1ccc(NC(=O)c2ccc(Cl)cc2)cc1 (stereo unspecified) | ? | ? | -82* | -18% | ? | 0%
O=C(Cn1ncc2c3ccccc3n(Cc3ccc(F)cc3)c2c1=O)N1CCC2(CC1)OCCO2 | ? | . | . | 14µM* | -26% | ?
CC(C)(C)c1cc(/C=N/NC(=O)Cc2nc3ccccc3[nH]2)cc(C(C)(C)C)c1O | -2% | . | -79* | -3% | -4% | -24%
COc1cc(-c2cc(C(=O)Nc3ccc(S(N)(=O)=O)cc3)c3ccccc3n2)cc(OC)c1OC | ? | 1% | 17 | -40%[46.1 µM] | 10% | -14%
Cc1ccc(S(=O)(=O)NCCC(=O)N2CCN(c3cccc(Cl)c3)CC2)cc1C | -25% | -14% | 2 | ? | -24% | ?
COC(=O)CCCC1=CC2=C(c3ccccc3)C(=O)C(C)(OC(=O)C3CCCC3)C(=O)C2=CN1Cc1ccc2c(c1)OCO2 (stereo unspecified) | . | -26% | -70* | -5%[14.2 µM] | -17% | -6%
CC(=O)c1c(C)[nH]c(C(=O)COc2ccc3ccc(=O)oc3c2)c1C | 2%[46.1 µM] | -25% | -10 | ? | -24% | 28µM*
C[C@H](CO)N1C[C@H](C)[C@@H](CN(C)C(=O)Nc2ccc(C(F)(F)F)cc2)Oc2c(NC(=O)Nc3ccccc3)cccc2C1=O | . | i | -17 | . | ? | -12%
Cc1ccc(CSc2nc(N)cc(=O)[nH]2)cc1 | . | . | 58 | . | . | -14%
CCOC(=O)N1CCc2c(sc(NCc3ccc(OC)c(OC)c3OC)c2C(=O)Nc2ccc(OC)cc2OC)C1 | ? | -15% | -80* | . | -3% | ?
Oc1ccccc1-c1cc(-c2ccccc2Cl)[nH]n1 | 10µM* | ? | 135 | -16% | ? | -20%
C[N+](C)(C)CCC(=O)c1cccc2ccccc12 | . | ? | . | 4.5µM* | ? | -20%
Cc1ccc(S(=O)(=O)N2CCCCC2)cc1NC(=O)Cn1cnnn1 | . | . | -6 | . | . | -15%
CC(=O)Nc1cc(OC(C)=O)c2nonc2c1OC(C)=O | ? | 7.9µM* | -104* | ? | 7.9µM* | ?
O=C(NCc1cccs1)c1ccc(N2CCCCC2)nc1 | -16% | -10% | 21 | -2% | ? | .
COc1cccc(CN2CCC2(C)C(=O)Nc2cccc3cccnc23)c1OC (stereo unspecified) | . | 0% | -6 | . | -4% | ?
COc1ccc(C(=O)NN/C(C)=C/C(=O)c2ccccc2)cc1 | -2%[46.1 µM] | ? | 18 | 4%[46.1 µM] | -5% | -4%
NC(=O)N/N=C/c1cn(-c2ccccc2)nc1-c1cccs1 | 9% | -11% | 9 | 0%[46.1 µM] | -13% | 33%
O=C(Nc1ccc(F)cc1)N1CC(=O)N2[C@H](CO)[C@@H](c3ccc(Br)cc3)[C@H]2C1 | . | . | -1 | . | . | .
CNc1ccccc1C(=O)OC(C)C(=O)Nc1ccc(Cl)cn1 (stereo unspecified) | 10% | ? | -98* | 1% | 10µM* | -7%
SMILES | LASV entry inh | Vaccinia mCherry | HCMV inh | Marburg entry inh | Vaccinia Venus | FMDV antiviral
O=C(NNc1c(Cl)cccc1Cl)c1sccc1Cl | -3% | -7% | -75* | -1% | -20% | 4%
C/C(=N\N=C1\NC(=O)C(Cc2ccccc2)S1)c1ccccc1 (stereo unspecified) | 2.3µM* | . | 22 | 25% | . | 3%
CC(C)c1oc(=O)cc2c1[C@@H](O)[C@H]1OC(=O)[C@@]3(C)CC[C@@H](O)[C@@]2(C)C13 (stereo partly specified) | ? | ? | -97* | ? | 4µM* | ?
CN1CCN(Cc2nc3ccccc3c(=O)n2Cc2nc(-c3cccc([N+](=O)[O-])c3)cs2)CC1 | ? | -23% | -14 | ? | -13% | -1%
Cc1ccc(-c2csc(N(CCO)CCCn3c(C(F)(F)F)nc4ccccc43)n2)cc1 | . | -30% | -64* | . | ? | ?
COc1cc(/C=C(/C#N)c2ccc(F)cc2)ccc1Oc1ccc([N+](=O)[O-])cn1 | ? | -27% | -61* | ? | -21% | ?
O=c1cc2c(nn1Cc1ccccc1)-c1ccccc1CC2 | -2% | i | -100* | -6%[46.1 µM] | 2% | -16%
CCCCC(=O)NC(c1ccccc1Cl)c1c(O)ccc2ccccc12 (stereo unspecified) | -40% | ? | ? | -40% | -27% | ?
COc1cc2c(cc1[N+](=O)[O-])-c1ccc([N+](=O)[O-])cc1C2 | . | . | -68* | . | . | .
O=C(NCCc1ccccc1)c1ccc(CSc2nc3cccnc3n2Cc2ccccc2)cc1 | -20%[46.1 µM] | -22% | -3 | . | -11% | -24%
CC(C)(C)c1nc(NC(=O)Nc2ccccc2)sc1Br | . | . | -97* | . | . | ?
NS(=O)(=O)c1ccc(N/N=C/c2cn(-c3ccccc3)nc2-c2cccs2)cc1 | ? | -20% | -77* | ? | ? | -25%
O=C(CN1C(=O)C(c2ccc(F)cc2)=NC12CCCCCC2)Nc1ccc(F)c(Cl)c1 | 5%[46.1 µM] | i | -90* | 16%[46.1 µM] | -16% | ?
COc1cccc(NC(=S)NC(=O)c2cccnc2)c1 | 1%[46.1 µM] | -1% | 7 | ? | -10% | 34%
CCOc1ccccc1-n1c(SCC(=O)Nc2ccccc2C(=O)O)nc2ccccc2c1=O | -17%[46.1 µM] | -13% | -81* | ? | -8% | ?
COc1ccc(/C=N\NC(=O)c2cccc([N+](=O)[O-])c2)cc1Cn1cc([N+](=O)[O-])cn1 | . | . | -35 | . | . | .
CC(=O)Nc1ccc(/C=C/c2ccncc2)cc1 | . | -13% | . | . | 8% | .
O=C1CC(C(=O)O)S/C(=N\NC(=O)c2ccccc2)N1 (stereo unspecified) | -3% | . | -82* | 1% | . | 4%
CC(Nc1cc(N2CCNCC2)ccc1[N+](=O)[O-])c1ccccc1 (stereo unspecified) | -4% | 14µM* | -18 | ? | ? | -3%
CC(=O)Nc1cccc2c1Cc1cc([N+](=O)[O-])ccc1-2 | 5%[46.1 µM] | i | -98* | 16% | -11% | -5%

Assay outcomes from PubChem BioAssay.
